The results in this text go back to PubChem BioAssay AID624346 (National Center for Advancing Translational Sciences (NCATS), 2012).

Inconclusive results are not listed. Active and inactive are the calls of the source.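 The calls were made as follows: active = potency, the concentration giving half inhibition in the gel assay, of 75 µM or lower; inconclusive = potency above 75 µM yet under 100 µM; inactive = potency of 100 µM or weaker, or none.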

Ubiquitin carboxyl-terminal hydrolase 1 (Homo sapiens) + WD repeat-containing protein 48 (Homo sapiens), sequence (O94782 whole entry, looked up): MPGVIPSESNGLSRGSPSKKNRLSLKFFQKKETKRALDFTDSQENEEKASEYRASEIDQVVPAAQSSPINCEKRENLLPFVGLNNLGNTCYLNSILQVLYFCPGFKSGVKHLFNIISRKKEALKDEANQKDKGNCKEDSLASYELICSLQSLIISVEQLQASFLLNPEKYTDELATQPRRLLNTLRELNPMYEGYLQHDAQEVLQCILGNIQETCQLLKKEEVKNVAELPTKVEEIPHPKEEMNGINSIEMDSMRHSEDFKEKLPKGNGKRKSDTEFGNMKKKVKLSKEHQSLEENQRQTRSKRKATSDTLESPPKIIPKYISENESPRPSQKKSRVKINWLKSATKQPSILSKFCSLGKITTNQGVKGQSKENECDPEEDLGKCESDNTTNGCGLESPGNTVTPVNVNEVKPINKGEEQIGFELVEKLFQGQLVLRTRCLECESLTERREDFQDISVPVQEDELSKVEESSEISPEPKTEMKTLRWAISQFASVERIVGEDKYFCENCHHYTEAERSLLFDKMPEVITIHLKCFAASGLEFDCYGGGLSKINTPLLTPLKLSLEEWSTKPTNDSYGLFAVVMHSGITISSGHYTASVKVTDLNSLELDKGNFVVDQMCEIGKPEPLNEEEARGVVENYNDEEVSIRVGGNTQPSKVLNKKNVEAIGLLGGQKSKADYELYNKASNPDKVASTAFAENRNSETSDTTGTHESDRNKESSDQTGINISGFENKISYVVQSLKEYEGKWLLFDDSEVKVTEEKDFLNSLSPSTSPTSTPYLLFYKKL
Ubiquitin carboxyl-terminal hydrolase 1 (Homo sapiens) + WD repeat-containing protein 48 (Homo sapiens), sequence (Q8TAF3 whole entry, looked up): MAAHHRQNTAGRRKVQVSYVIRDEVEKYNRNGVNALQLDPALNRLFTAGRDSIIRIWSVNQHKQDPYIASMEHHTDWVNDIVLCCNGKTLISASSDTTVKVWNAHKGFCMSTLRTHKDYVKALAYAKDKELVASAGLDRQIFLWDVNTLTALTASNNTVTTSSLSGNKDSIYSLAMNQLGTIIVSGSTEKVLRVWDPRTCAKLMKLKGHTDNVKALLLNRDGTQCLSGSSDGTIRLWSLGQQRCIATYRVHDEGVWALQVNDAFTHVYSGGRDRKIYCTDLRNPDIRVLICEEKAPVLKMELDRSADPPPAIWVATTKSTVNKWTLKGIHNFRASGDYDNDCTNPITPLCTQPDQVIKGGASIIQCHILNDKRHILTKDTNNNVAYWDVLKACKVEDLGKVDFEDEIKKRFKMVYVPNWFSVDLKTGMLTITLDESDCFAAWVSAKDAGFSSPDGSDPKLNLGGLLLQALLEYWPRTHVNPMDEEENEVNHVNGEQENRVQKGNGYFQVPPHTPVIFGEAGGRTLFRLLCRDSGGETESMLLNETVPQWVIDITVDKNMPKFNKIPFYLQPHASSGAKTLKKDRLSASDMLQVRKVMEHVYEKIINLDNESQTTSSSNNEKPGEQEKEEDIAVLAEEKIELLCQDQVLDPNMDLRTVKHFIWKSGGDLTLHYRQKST

This experiment concerns the target Ubiquitin carboxyl-terminal hydrolase 1 (Homo sapiens) + WD repeat-containing protein 48 (Homo sapiens) (UniProt O94782+Q8TAF3). Kind of experiment: Inhibitors of USP1/UAF1: Hit Validation in USP1 Diubiquiting Gel Assay. The following applies: USP1/UAF1 K63 diubiquitin cleavage, SDS-PAGE gel. From the text:
Deubiquitinating enzymes (DUBs) are a class of enzymes that can cleave isopeptide bond formed between the C-terminal carboxylate of ubiquitin and a lysine side-chain amino group on the target protein. Among them, ubiquitin specific proteases (USPs) constitute the largest DUB family. Human USPs are emerging as promising targets for pharmacological intervention because of their connection to a number of human diseases, including prostate, colon and breast cancer (1, 2), pediatric acute lymphoblastic leukemia (3), and familial cylindromatosis (4). The advantage of inhibiting USPs lies in the potential specificity of therapeutic intervention that can lead to better efficacy and reduce nonspecific side effects. In a collaboration between the University of Delaware and the NIH Chemical Genomics Center, a high-throughput screen assay was developed to screen for USP1/UAF1 inhibitors. This miniaturized assay has a fluorescent read-out and is used to screen the NIH Molecular Libraries Small Molecule Repository (MLSMR) in order to identify a small molecule that inhibits USP1. Follow-up assays have also been developed to further test the hits from the primary screen. This assay validates the hits identified from the primary screen using a USP1 diubiquiting gel assay. NIH Chemical Genomics Center [NCGC] NIH Molecular Libraries Probe Centers Network [MLPCN] MLPCN Grant: DA030552 Assay Submitter (PI): Zhihao Zhuang, University of Delaware 1. Priolo, C., et al. (2006) The isopeptidase USP2a protects human prostate cancer from apoptosis. Cancer Res 66, 8625-8632 2. Popov, N., et al. (2007) The ubiquitin-specific protease USP28 is required for MYC stability. Nat Cell Biol 9, 765-774 3. De Pitta, C., et al. (2005) A leukemia-enriched cDNA microarray platform identifies new transcripts with relevance to the biology of pediatric acute lymphoblastic leukemia. Haematologica 90, 890-898 4. Kovalenko, A., et al. (2003) The tumour suppressor CYLD negatively regulates NF-kappaB signalling by deubiquitination. Nature 424, 801-805
The inhibition assay contains 100 nM for USP1/UAF1, 2 microM K63 linked diubiquitin, and inhibitors at varied concentrations (0.08 microM - 114 microM). The reaction was allowed for 1 hour at 37 degrees C, and quenched by the addition of Laemmli sample buffer. The reaction product was separated on a 20% denaturing SDS-PAGE gel and stained with Coomassie Blue. The intensity of the individual diubiquitin and monoubiquitin band was quantified using Quantity One 4.3.1 (Biorad, Hercules, CA). The percentage of the conversion was determined and used to calculate the reaction rate. The rate was plotted against inhibitor concentrations and fitted to determine the IC50 values using GraphPad Prism (GraphPad Software, Inc. La Jolla, CA).
`FC(F)(F)c1ccccc1-c1nccc(NCc2cccs2)n1`: the result was inactive.
In the case of `N#Cc1cccc(-c2ccc3ncnc(NCc4ccccc4)c3c2)c1`, the Potency was 26.6 µM (active).
The same measure, in the same setting: next, `Cc1ccccc1-c1nc(NCc2cccs2)c2ccccc2n1`: 6 µM (active); `COc1ccccc1-c1nccc(NCc2cccc(C)c2)n1`: 18.8 µM (active).
Consider `Cc1cccc(CNc2cc(-c3ccccc3C)ncn2)c1`, for which the Potency is 26.3 µM (active).
For the compound `FC(F)(F)c1ccccc1-c1nc(NCc2cccs2)c2ccccc2n1`, the Potency is 3.3 µM (active).
With `Cc1noc(C)c1-c1nc(NCc2cccs2)c2ccccc2n1`, the Potency is 5 µM (active).
Take `Cc1cccc(CNc2ccnc(-c3ccccc3C(F)(F)F)n2)c1`: the Potency is 3 µM (active).
`FC(F)(F)c1ccccc1-c1nccc(NCc2ccccc2)n1`: the Potency is 9.6 µM (active).
Regarding `COc1ccccc1-c1nc(NCc2cccs2)c2ccccc2n1`, the Potency was 21.3 µM (active).
On to `Cc1cccc(CNc2ccnc(-c3ccccc3Cl)n2)c1`, for which the outcome was inactive.
As for `COc1ccccc1-c1nccc(NCc2ccccc2)n1`, the Potency was 16.9 µM (active).
In the case of `c1ccc2c(Nc3ccncc3)nc(-c3ccc4c(c3)OCO4)nc2c1`, the Potency is 28.6 µM (active).
On to `Clc1ccccc1-c1nccc(NCc2ccccc2)n1`, for which the Potency is 20 µM (active).
Same read-out and setting: with `COc1ccc(CNc2nc(-c3ccccc3OC)nc3ccccc23)c(OC)c1` the figure was 14.5 µM (active); with `COc1ccccc1-c1cc(NCc2ccccc2)ncn1`, 10.9 µM (active).
In the case of `FC(F)(F)c1ccccc1-c1nc(NCc2cccnc2)c2ccccc2n1`, the outcome was inactive.
On to `COc1ccccc1CNc1ccnc(-c2ccccc2C(F)(F)F)n1`, for which the Potency is 4.2 µM (active).
As for `Fc1ccc(Nc2nc(-c3cccnc3)nc3ccccc23)cc1`, the result was inactive.
On to `COc1ccccc1-c1nc(NCc2ccccc2)c2ccccc2n1`, for which the Potency was 6.4 µM (active).
On the same count and under the same terms, next, `COc1cccc(-c2nccc(NCc3cccc(C)c3)n2)c1`: 13 µM (active); `COc1ccc(CNc2ccnc(-c3ccccc3C(F)(F)F)n2)c(OC)c1`: 4.5 µM (active).
Turning to `COc1ccccc1CNc1nc(-c2ccc(N(C)C)cc2)nc2ccccc12`, the Potency is 10 µM (active).
For the compound `Cc1ccccc1-c1nc(NCc2cccnc2)c2ccccc2n1`, the result was inactive.
